The source made the active and inactive calls.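 How the source made its calls, unless noted: active means inhibition of the reporter signal at or above 50%; inactive means inhibition below 50%.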
How the values were obtained:
[1] = inhibitors of TNFa-induced NFkB p65 translocation, primary screen, imaging, HUVEC, MLSMR starter and 10KST1 sets (AID 438;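 active means inhibition above 20% together with a positive visual image hit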;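 further: compound added about 3h40 before a 20 min TNFalpha stimulation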;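 on inhibition: signal is the nuclear over cytoplasmic p65 intensity ratio per well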); conditions: HUVEC TNFa-induced p65 nuclear translocation; cell count: measured here: nuclei count (cytotoxicity indicator), at 2.08 µM; inhibition: at 2 µM, stronger effect = higher value, 0% TNFa-plus-vehicle, 100% no-TNFa wells
[2] = inhibitors of mutant huntingtin aggregation, primary screen, imaging, exon1htt(103Q)mCFP cells, high-content imaging (AID 483;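 active means visual image review flags a hit and inhibition of aggregation exceeds 20%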;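 further: compound exposure lasted 3 days before fixation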;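 on nuclei count: percent of the per-plate median nuclei count of sample wells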); conditions: exon1htt(103Q)mCFP cell line, aggregate imaging, at 2 µM; inhibition of aggregation: stronger effect = higher value; nuclei count: measured here: cell count, toxicity
[3] = inhibitors of E-selectin induction by TNFa, primary screen, imaging, HUVEC, immunofluorescence, MLSMR starter and 10KST1 sets (AID 487;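 active means visually confirmed hit in the image check and inhibition above 20%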;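 on inhibition: signal is fraction of cell area covered by stained E-selectin grains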;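 on nuclei count: 100% = median nuclei count of all wells on the same plate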); conditions: HUVEC TNFalpha-induced E-selectin immunofluorescence imaging, at 2 µM; inhibition: stronger effect = higher value; nuclei count: measured here: cell number, toxicity
[4] = target: Voltage-gated potassium channel subunit beta-2 (Rattus norvegicus) (UniProt P62483); assay: KvBeta enzyme negative modulators, primary screen, biochemical, NADPH fluorescence (AID 622;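 active means fluorescence slope higher than the sample average by over 3 SD, cut at about -0.22 in these data, passing the limit was not always enough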;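 further: slope of raw intensity against log time taken from 70 to 1610 s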); conditions: recombinant KvBeta, 4-cyanobenzaldehyde reduction, at 10 µM, stronger effect = higher value
[5] = target: Voltage-gated potassium channel subunit beta-2 (Rattus norvegicus) (UniProt P62483); assay: KvBeta positive modulators, primary screen, biochemical, NADPH fluorescence (AID 623;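 active means NADPH fluorescence slope more negative than the mean of all samples by about 3 SD, 99.7% confidence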;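 further: fluorescence intensity change per second fitted from 20 to 320 s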); conditions: Recombinant KvBeta, NADPH fluorescence decrease slope, 10 min; at 10 µM; stronger effect = lower value
[6] = target: Alpha-2C adrenergic receptor (Homo sapiens) (UniProt P18825); assay: modulators of alpha2C/GIRK thallium flux, primary screen, cell-based, HEK293 alpha2C/GIRK1/2 (AID 624;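 active means fluorescence slope after compound addition differing from the mean of all screened samples at 99.7% confidence, in either direction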;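 further: slope of fluorescence ratio to pre-addition baseline per second over 15 to 24 s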); conditions: thallium flux BTC fluorescence, at 10 µM, actives lie on both sides
[7] = inhibitors of Sendai virus-induced IRF3 signaling, primary screen, TLR/RLR signaling modifier project, cell-based, Sendai virus stimulus, luciferase, 10K MLSCN set (AID 602276;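 active means inhibition at or above 50% at 10 µM; inactive means inhibition below 50%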;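 further: firefly luciferase from ISG56 promoter only with Renilla not read in this screen; 0% = Sendai virus plus DMSO and 100% = medium plus DMSO without virus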); conditions: HEK293 RL24 IRF3 luciferase reporter, at 10 µM, stronger effect = higher value
[8] = inhibitors of poly I:C-induced TLR3 signaling, primary screen, cell-based, poly I:C stimulus, luciferase, 10K MLSCN set (AID 602277); conditions: HEK293-TLR3 RL24 IRF3 luciferase reporter, at 10 µM, stronger effect = higher value

Sequence of Alpha-2C adrenergic receptor (Homo sapiens) (P18825 whole entry, looked up): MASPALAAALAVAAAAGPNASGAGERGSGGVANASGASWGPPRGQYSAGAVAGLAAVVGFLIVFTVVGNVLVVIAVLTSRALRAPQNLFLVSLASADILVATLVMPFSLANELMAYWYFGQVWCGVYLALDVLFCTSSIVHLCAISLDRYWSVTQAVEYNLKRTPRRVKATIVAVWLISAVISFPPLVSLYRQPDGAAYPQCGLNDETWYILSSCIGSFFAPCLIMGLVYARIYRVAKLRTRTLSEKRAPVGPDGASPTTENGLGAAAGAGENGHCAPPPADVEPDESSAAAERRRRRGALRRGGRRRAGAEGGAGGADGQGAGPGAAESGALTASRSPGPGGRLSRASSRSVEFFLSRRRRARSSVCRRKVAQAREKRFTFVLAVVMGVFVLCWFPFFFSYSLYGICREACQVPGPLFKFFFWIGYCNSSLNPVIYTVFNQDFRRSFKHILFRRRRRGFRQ
Sequence of Voltage-gated potassium channel subunit beta-2 (Rattus norvegicus) (P62483 whole entry, looked up): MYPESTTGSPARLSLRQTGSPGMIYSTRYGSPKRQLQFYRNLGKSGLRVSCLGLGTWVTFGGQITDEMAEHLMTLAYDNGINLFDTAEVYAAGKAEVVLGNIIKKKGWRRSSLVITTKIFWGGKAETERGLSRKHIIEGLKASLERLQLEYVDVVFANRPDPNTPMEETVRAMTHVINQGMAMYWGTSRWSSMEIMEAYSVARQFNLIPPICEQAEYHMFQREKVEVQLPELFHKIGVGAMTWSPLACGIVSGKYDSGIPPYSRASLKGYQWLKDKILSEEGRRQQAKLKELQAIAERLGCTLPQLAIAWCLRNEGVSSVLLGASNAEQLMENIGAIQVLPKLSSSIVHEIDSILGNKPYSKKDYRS

SMILES	cell count [1]	inhibition [1]	inhibition of aggregation [2]	nuclei count [2]	inhibition [3]	nuclei count [3]	fluorescence slope [4]	NADPH fluorescence slope [5]	slope [6]	inhibition [7]	inhibition [8]
O=C(c1ccc2ccccc2n1)N1CCN(c2ccccc2)CC1	874	0% (inactive)	-15% (inactive)	107%	-78.3% (inactive)	142%	-0.476 (inactive)	9.7e-06 (inactive)	0.00614 (inactive)	-18.5% (inactive)	-4.71% (inactive)
Cc1cc(Br)ccc1NC(=O)CCN1C(=O)c2ccncc2C1=O	403	3.8% (inactive)	-19.7% (inactive)	96.6%	39.2% (inactive)	89.7%	-0.51 (inactive)	-3.1e-05 (inactive)	0.00525 (inactive)	-13.8% (inactive)	13.1% (inactive)
CCCc1cc(Nc2cccc(OC)c2)n2ncnc2n1	708	-9.9% (inactive)	-22.9% (inactive)	100%	-8.3% (inactive)	111%	-0.321 (inactive)	-3e-05 (inactive)	0.00589 (inactive)	12.1% (inactive)	16.3% (inactive)
COCCNC(=O)c1ccc(CS(=O)(=O)c2ccc(OC)cc2)o1	636	4.1% (inactive)	-4.8% (inactive)	96.8%	5.3% (inactive)	124%	-0.583 (inactive)	-5.4e-05 (inactive)	0.00675 (inactive)	9.76% (inactive)	25.7% (inactive)
CC(C)C(=O)Nc1ccc(-c2nc3cccnc3o2)cc1	413	6.7% (inactive)	12.8% (inactive)	109%	23.3% (inactive)	107%	-0.262 (inactive)	4.8e-06 (inactive)	0.0065 (inactive)	-33.7% (inactive)	-147% (inactive)
COC(=O)NCC(c1cccnc1)N1CCOCC1 (configuration not stated)	605	-11% (inactive)	16.6% (inactive)	97.8%	-24% (inactive)	105%	-0.589 (inactive)	-3.5e-05 (inactive)	0.0059 (inactive)	-1.28% (inactive)	16.1% (inactive)
COc1ccc(-c2nnc(SCC(=O)N3CCCCC3)o2)cc1OC	670	-1.6% (inactive)	5.7% (inactive)	120%	-85.6% (inactive)	123%	-0.543 (inactive)	-9.6e-06 (inactive)	0.00656 (inactive)	3.05% (inactive)	15.9% (inactive)
COc1cc(C(Nc2ccc3c(c2)OCO3)C(=O)NC2CCCCC2)cc(OC)c1OC (configuration not stated)	835	-10.7% (inactive)	12.3% (inactive)	88.5%	-35.2% (inactive)	121%	-0.63 (inactive)	-3e-05 (inactive)	0.00532 (inactive)	14.6% (inactive)	28.3% (inactive)
Cc1ccc(S(=O)(=O)CCC(=O)Nc2ccc3c(c2)OCO3)cc1	666	-12.2% (inactive)	-1.1% (inactive)	131%	-26.9% (inactive)	115%	-0.587 (inactive)	-6.2e-05 (inactive)	0.00603 (inactive)	-0.686% (inactive)	12.3% (inactive)
Cc1nc2nc(-c3cccnc3)nn2c(C)c1Cl	689	-13.8% (inactive)	-5.4% (inactive)	81.3%	-32.8% (inactive)	107%	-0.333 (inactive)	-3.7e-05 (inactive)	0.00559 (inactive)	-17.9% (inactive)	-15.3% (inactive)
O=C(Cn1nnc(-c2ccc(S(=O)(=O)N3CCCC3)cc2)n1)NCC1CCCO1 (configuration not stated)	374	-6.9% (inactive)	7.6% (inactive)	95%	-7.7% (inactive)	112%	-0.481 (inactive)	3.3e-05 (inactive)	0.00625 (inactive)	-11.8% (inactive)	15.1% (inactive)
O=C(O)c1cccc(COCC(F)(F)C(F)F)c1	714	-9% (inactive)	17.2% (inactive)	101%	-16.8% (inactive)	102%	-0.497 (inactive)	-4.4e-05 (inactive)	0.00506 (inactive)	5.99% (inactive)	5.49% (inactive)

— PubChem BioAssay
